The record followed here is PubChem BioAssay (Tox21).

Where “and” joins values, the source holds several entries; their conditions need not be identical. Equal values may be shown once. Values without a mark were called inactive. Records with an inconclusive call do not appear. Calls of active or inactive are those of the source. Unless noted, the call rests on the fitted dose curve.

The nature of assay [1]: Nuclear factor erythroid 2-related factor 2/antioxidant responsive element (Nrf2/ARE) small molecule agonists: luciferase reporter gene qHTS assay in human keratinocytes (AID 1919969). Further: nearly all actives have a fitted effect of over 35% in size. Further: potency means the concentration at half of the fitted maximal effect.
Assay [2] addresses KiSS-1 receptor (Homo sapiens) (UniProt Q969F8). In words: Human kisspeptin (KISS1R) small molecule agonists, calcium flux assay in KISS1R-HEK293 cells (AID 1920064; active means well fitted activation curve with a large enough effect in the repeat runs). The essentials: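 Cell line: HEK293, stable human KISS1R. Dye loading 1 h at 37 C after 18 h culture. Read: kinetic fluorescence, 480/540 nm, 3 min at 1 s intervals.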
The nature of assay [3]: G protein-coupled receptor (GPCR) small molecule agonists, calcium flux assay: HEK293 wild type cell line counter screen (AID 1920065). Summed up:
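Tox21 10K compounds, 15 concentrations each in triplicate, pin-transferred in DMSO onto dye-loaded cells; kinetic read at 480/540 nm for 3 min, 1 s intervals.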
A general note: A change in cytosolic calcium serves as a functional read-out for many receptors and channels.

A short description of assay [4]: p53 small molecule agonists, cell-based qHTS assay with human liver microsomes: qHTS cell viability counter screen (AID 1963579). Further: nearly all actives have a fitted effect of over 45% in size. Summed up:
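Cytotoxicity counter screen: p53RE-bla, 4,000 cells/well; 5 h settle, 37 C/5% CO2; cpd + HLM 0.5 mg/mL + NADPH 0.5 mg/mL (final); 16 h, 37 C; CellTiter-Glo, 30 min RT, luminescence.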
(In general: qHTS replaces the single test concentration by a dilution series.)

A short description of assay [5]: p53 small molecule agonists, cell-based qHTS assay with rat liver microsomes: qHTS cell viability counter screen (AID 1963580). Further: nearly all actives have a fitted effect of over 45% in size. The essentials: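 After the beta-lactamase ratio was read, CellTiter-Glo was added to the same wells and luminescence measured at 30 min; cells had been treated 16 h at 37 C with compounds, rat liver microsomes and NADPH (0.5 mg/mL final each).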

Assay [6] in a line: p53 small molecule agonists, cell-based qHTS assay: qHTS cell viability counter screen (AID 1963581). Further: nearly all actives have a fitted effect of over 45% in size. Summed up:
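ATP content measured by luminescence in HCT-116 p53RE-bla cells treated 16 h at 37 C, same wells as the reporter screen.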

For assay [7], the target named is 5-hydroxytryptamine receptor 2A (Homo sapiens) (UniProt P28223). In words: 5-hydroxytryptamine receptor 2A (HTR2A) small molecule antagonists, cell-based qHTS assay (AID 1963586). Further: nearly all actives have a fitted effect of over 45% in size. Further: potency means the concentration at half of the fitted maximal effect. The essentials: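 CHO cells stably expressing human HTR2A were plated for 18 h at 37 C, then loaded with calcium dye for 1 h. Compounds were preincubated 5 min at room temperature before DOI (4 nM solution) was added. Kinetic fluorescence was read for 3 min.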

The target is the same in assay [8]. In words: 5-hydroxytryptamine receptor 2A (HTR2A) small molecule agonists, cell-based qHTS assay (AID 1963587). Further: nearly all actives have a fitted effect of over 30% in size. The essentials:
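CHO cells stably expressing human HTR2A, plated 18 h, loaded with calcium dye 1 h at 37 C. Agonist mode: compounds added and intracellular calcium fluorescence recorded kinetically for 2 min at 1 sec intervals.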

Assay [9] deals with Muscarinic acetylcholine receptor M1 (Homo sapiens) (UniProt P11229). Nature of the assay: Cholinergic receptor muscarinic 1 (CHRM1) small molecule antagonists, cell-based qHTS assay (AID 1963588). Further: nearly all actives have a fitted effect of over 40% in size. Further: potency means the concentration at half of the fitted maximal effect. Summed up: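 Compounds were tested at 15 concentrations in three independent runs. Dye-loaded CHRM1-CHO cells were exposed 5 min at room temperature before stimulation by acetylcholine added at 50nM. Intracellular calcium was read kinetically on FDSS for 3 min.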

For assay [10] the target is unchanged. Nature of the assay: Cholinergic receptor muscarinic 1 (CHRM1) small molecule agonists, cell-based qHTS assay (AID 1963589). Further: nearly all actives have a fitted effect of over 35% in size. Summed up: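 Homogeneous fluorescence calcium flux, agonist mode. Human M1-expressing CHO cells; compound dosed at 15 concentrations, three independent runs; signal sampled every 1 sec.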
The nature of assay [11]: cAMP Responsive Elements (CRE) small molecule agonists, cell-based qHTS assay (AID 1963590). The essentials: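 HEK 293T cells stably bearing CRE-bla were plated at 2,000 cells per well and rested 18 h. Compounds, positive controls or DMSO were added for 3 h at 37 C. LiveBLAzer B/G substrate was then loaded for 2 h at room temperature.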
The nature of assay [12]: cAMP Responsive Elements (CRE) small molecule antagonists, cell-based qHTS assay (AID 1963591; active means well fitted inhibition curve with a large enough effect in the signal ratio in the repeat runs, not every such curve was filed as active; the % refers to the signal ratio). Summed up:
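First, CRE-bla HEK293T cells settled 18 h at 37 C. Next, compound and 0.25 uM final NKH477 were applied for 3 h. Last, LiveBLAzer B/G substrate was loaded for 2 h at room temperature.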

In assay [13] the target is Beta-2 adrenergic receptor (Homo sapiens) (UniProt P07550). In words: Adrenergic beta2 receptor (ADRB2) small molecule antagonists, cell-based qHTS assay (AID 1963592). Further: series mostly up to about 92 µM; nearly all actives have a fitted effect of over 50% in size. The essentials: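 Assay format: CHO-ADRB2 cells, 18-20hr seeding at 37C/5% CO2, then compound plus 1nM isoproterenol agonist mix for 0.5hr RT. Homogeneous time-resolved fluorescence cAMP detection after 1hr, expressed as 665/615 nm ratio.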

The target is the same in assay [14]. Nature of the assay: Adrenergic beta2 receptor (ADRB2) small molecule agonists, cell-based qHTS assay (AID 1963593).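 Further: CHO cells stably overexpressing human ADRB2.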 Summed up:
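CHO cells stably over-expressing ADRB2 were plated overnight at 37C, then dosed with compounds plus a stimulation mix containing 100uM IBMX and 25uM Ro-20-1724 for 0.5hr at room temperature. cAMP was measured by HTRF competition, 1hr.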

Assay [15] deals with D(2) dopamine receptor (Homo sapiens) (UniProt P14416). Nature of the assay: Dopamine D2 receptor (DRD2) small molecule agonists, cell-based qHTS assay (AID 1963594). Further: nearly all actives have a fitted effect of over 35% in size. The essentials:
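HEK293 cells stably expressing human DRD2, pre-treated with PDE inhibitor Ro20-1724 (0.1 mM final) and compound 10 min at room temperature, then stimulated with NKH477 (200nM […]) for 30 min. cAMP read by HTRF (665/620 nm).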

For assay [16] the target is unchanged. In words: Dopamine D2 receptor (DRD2) small molecule antagonists, cell-based qHTS assay (AID 1963595; active means well fitted inhibition curve with a large enough effect in the signal ratio in the repeat runs, with a control signal flat; the % refers to the signal ratio; further: potency means the concentration at half of the fitted maximal effect). Summed up: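 Stable D2 receptor HEK293 line, 24 h after seeding. Compound preincubated 10 min, then quinpirole (12 nM) with forskolin analogue NKH477 (200 nM), 30 min, room temperature. Detection by time-resolved FRET of cAMP.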
The nature of assay [17]: p53 small molecule agonists, cell-based qHTS assay with rat liver microsomes (AID 1963578). Summed up:
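Cells carrying a p53 response element–beta-lactamase reporter were plated and rested 5 h, then dosed with compound in DMSO plus rat liver microsomes and NADPH, each at 0.5 mg/mL final. After 16 h at 37 C, LiveBLAzer substrate was added for 2 h.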

Assay [18] can be described thus: p53 small molecule agonists, cell-based qHTS assay (AID 1963582; active means well fitted activation curve with a large enough effect in the signal ratio in the repeat runs, not every such curve was filed as active; the % refers to the signal ratio). The essentials:
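16 h compound exposure (37 C) of p53 response element–bla cells, preceded by 5 h recovery at 37 C/5% CO2; read-out via LiveBLAzer B/G FRET substrate, 2 h RT, fluorescence intensity.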

Assay [19] in a line: p53 small molecule agonists, cell-based qHTS assay with human liver microsomes (AID 1963577). The essentials: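 Fluorescence of the beta-lactamase reporter in p53RE-bla cells, detected with LiveBLAzer substrate (2 h, room temperature, dark), served as the read-out after 16 h compound exposure at 37 C with human liver microsomes and NADPH, each 0.5 mg/mL final.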
In assay [20] the target is Gonadotropin-releasing hormone receptor (Homo sapiens) (UniProt P30968). Nature of the assay: Human gonadotropin-releasing hormone receptor (GnRHR) small molecule agonists, calcium flux assay in GnRHR-HEK293 cells (AID 1920063). Further: nearly all actives have a fitted effect of over 35% in size. Summed up: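 Compounds dissolved in DMSO are pin-transferred onto dye-loaded GnRHR-HEK293 cells, which were seeded 18 h before at 37 C/5% CO2. Calcium signal is read as fluorescence intensity at 1 s intervals for 3 min.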
On the % scale 0 is the no-effect control and ±100 the full control effect.

Sequence of KiSS-1 receptor (Homo sapiens) (Q969F8 whole entry, looked up): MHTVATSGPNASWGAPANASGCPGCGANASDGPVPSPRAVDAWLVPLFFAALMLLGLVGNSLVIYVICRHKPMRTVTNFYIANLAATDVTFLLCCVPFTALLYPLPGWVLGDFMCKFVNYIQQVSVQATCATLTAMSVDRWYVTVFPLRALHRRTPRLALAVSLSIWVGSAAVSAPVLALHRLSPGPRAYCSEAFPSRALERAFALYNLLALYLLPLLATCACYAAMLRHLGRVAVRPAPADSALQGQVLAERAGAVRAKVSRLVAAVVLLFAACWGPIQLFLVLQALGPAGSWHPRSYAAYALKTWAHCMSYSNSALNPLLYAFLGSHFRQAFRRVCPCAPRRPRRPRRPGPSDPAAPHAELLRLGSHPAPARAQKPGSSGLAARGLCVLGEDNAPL
Sequence of 5-hydroxytryptamine receptor 2A (Homo sapiens) (P28223 whole entry, looked up): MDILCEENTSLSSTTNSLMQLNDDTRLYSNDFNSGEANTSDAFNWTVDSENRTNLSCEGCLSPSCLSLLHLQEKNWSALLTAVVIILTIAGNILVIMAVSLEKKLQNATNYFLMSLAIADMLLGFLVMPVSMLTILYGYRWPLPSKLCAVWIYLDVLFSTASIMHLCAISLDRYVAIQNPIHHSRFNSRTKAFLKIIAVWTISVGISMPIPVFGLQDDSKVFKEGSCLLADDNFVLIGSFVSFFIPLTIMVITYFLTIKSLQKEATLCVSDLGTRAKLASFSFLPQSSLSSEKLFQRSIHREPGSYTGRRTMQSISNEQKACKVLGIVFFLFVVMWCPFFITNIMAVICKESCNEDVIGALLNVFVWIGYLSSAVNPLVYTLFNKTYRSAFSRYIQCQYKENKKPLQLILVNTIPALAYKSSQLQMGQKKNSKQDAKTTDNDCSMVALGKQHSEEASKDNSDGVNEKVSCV
Sequence of Beta-2 adrenergic receptor (Homo sapiens) (P07550 whole entry, looked up): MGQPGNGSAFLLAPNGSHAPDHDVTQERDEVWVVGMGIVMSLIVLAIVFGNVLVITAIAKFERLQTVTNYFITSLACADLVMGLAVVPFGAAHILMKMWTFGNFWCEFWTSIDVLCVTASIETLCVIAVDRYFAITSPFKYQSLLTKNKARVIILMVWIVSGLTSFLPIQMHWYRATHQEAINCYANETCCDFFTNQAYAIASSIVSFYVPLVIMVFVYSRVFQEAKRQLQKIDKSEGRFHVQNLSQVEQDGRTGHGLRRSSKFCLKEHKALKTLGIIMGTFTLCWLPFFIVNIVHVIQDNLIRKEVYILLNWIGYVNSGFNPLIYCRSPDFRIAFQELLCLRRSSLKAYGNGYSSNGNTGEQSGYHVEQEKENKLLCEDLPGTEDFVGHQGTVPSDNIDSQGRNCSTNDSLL
Sequence of D(2) dopamine receptor (Homo sapiens) (P14416 whole entry, looked up): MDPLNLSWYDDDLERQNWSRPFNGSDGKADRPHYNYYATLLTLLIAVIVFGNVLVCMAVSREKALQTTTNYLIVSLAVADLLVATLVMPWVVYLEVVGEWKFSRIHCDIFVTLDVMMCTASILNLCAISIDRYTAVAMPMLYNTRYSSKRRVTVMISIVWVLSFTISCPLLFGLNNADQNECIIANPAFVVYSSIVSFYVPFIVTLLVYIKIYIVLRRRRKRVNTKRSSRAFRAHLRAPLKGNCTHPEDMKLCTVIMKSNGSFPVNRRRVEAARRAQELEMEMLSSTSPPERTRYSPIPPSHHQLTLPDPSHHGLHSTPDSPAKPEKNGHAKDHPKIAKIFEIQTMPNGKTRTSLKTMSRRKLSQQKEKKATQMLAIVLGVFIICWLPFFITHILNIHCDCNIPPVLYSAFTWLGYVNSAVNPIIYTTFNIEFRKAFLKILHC
Sequence of Muscarinic acetylcholine receptor M1 (Homo sapiens) (P11229 whole entry, looked up): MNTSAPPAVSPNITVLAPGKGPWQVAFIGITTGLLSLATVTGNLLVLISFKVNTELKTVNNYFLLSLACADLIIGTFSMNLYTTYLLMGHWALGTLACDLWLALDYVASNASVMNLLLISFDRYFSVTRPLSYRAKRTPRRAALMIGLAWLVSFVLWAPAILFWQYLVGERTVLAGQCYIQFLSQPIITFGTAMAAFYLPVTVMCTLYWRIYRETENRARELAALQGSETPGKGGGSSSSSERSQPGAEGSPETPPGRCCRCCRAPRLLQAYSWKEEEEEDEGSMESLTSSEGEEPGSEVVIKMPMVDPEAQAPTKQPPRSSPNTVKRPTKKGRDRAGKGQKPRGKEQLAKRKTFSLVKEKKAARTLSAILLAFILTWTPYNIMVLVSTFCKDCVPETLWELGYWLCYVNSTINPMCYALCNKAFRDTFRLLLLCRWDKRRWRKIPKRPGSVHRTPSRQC
Sequence of Gonadotropin-releasing hormone receptor (Homo sapiens) (P30968 whole entry, looked up): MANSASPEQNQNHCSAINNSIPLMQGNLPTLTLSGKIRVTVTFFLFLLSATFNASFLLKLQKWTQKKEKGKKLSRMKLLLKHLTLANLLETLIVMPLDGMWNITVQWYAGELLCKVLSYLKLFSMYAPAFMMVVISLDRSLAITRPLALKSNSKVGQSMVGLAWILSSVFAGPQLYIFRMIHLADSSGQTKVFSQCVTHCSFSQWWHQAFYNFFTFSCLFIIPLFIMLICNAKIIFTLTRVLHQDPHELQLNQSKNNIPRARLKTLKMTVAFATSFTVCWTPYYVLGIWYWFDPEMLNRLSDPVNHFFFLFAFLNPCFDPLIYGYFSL

As to `CCC(CC)CO`, the Potency entry in assay [1], in assay [2], in assay [3], in assay [4], in [5] and in assay [6] was “inactive” each time. The Potency entry in assay [7], in [8], in [9], in assay [10], in assay [11] and in [12] was “inactive” each time. Moreover, the Potency entry in assay [13], in [14], in assay [15] and in assay [16] was “inactive” each time.

Turning to `CCN(CC)CCCC(C)Nc1ccnc2cc(Cl)ccc12` (centres undefined), the activity, positive = activation in assay [1] is -10.3% [at 8.39 µM] and 0.993% [at 19 µM]. The activation in assay [2] was -0.539% [at 6.97 µM] and -0.536% [at 15.8 µM]; in [3], 0.411% [at 5.23 µM] and -0.526% [at 11.8 µM]; in assay [8], -0.411% [at 7.02 µM] and 1.58% [at 15.9 µM]; in assay [10] it was -0.78% [at 6.97 µM] and -0.406% [at 15.8 µM]; in assay [14], 0.827% [at 19 µM]; in assay [15], -2.86% [at 8.39 µM]. Moreover, the activity change, negative = cytotoxicity in [4] is 1.38% [at 5.99 µM] and -6.37% [at 13.5 µM]; in assay [5] it was 0.0381% [at 5.99 µM] and -13.2% [at 13.5 µM]; in assay [6], -9.2% [at 5.99 µM] and -2.12% [at 13.5 µM]. Further, the activity, negative = inhibition in assay [7] is 2.23% [at 5.62 µM] and 1.08% [at 12.7 µM]. Also, the Potency in [9] was 2.52 µM (active). The activity change, negative = inhibition in assay [16] is -2.41% [at 8.38 µM] and 1.11% [at 18.9 µM].

In the case of `CN(C/C=C/c1ccccc1)Cc1cccc2ccccc12`, the Potency entry in [1], in [2], in assay [3], in assay [17], in assay [4] and in [5] was “inactive” each time. The Potency entry in [6], in assay [18], in assay [8], in assay [9], in [10] and in assay [13] was “inactive” each time. Further, in assay [15], the Potency entry was “inactive”. Moreover, the Potency in assay [16] was 6.68 µM (active).

Turning to `CCC(C)c1cc(C(C)(C)C)c(O)c(C(C)(C)C)c1` (centres undefined), in assay [1], the Potency was 16.9 µM (active). Also, the Potency result in assay [2], in assay [19], in assay [17], in [4], in assay [5] and in [6] was “inactive” throughout. Further, the Potency result in assay [18], in assay [7], in assay [8], in [9], in assay [10] and in assay [11] was “inactive” in each case. Moreover, the Potency entry in assay [12], in assay [13], in assay [15] and in assay [16] was “inactive” each time.

With `O=C1Nc2ccc(Cl)cc2[C@@](C#CC2CC2)(C(F)(F)F)O1`, the Potency entry in assay [1], in assay [3], in assay [19], in assay [17], in [4] and in assay [5] was “inactive” throughout. The Potency entry in [6], in [18], in assay [9], in [10] and in assay [13] was “inactive” each time. Moreover, the Potency in assay [7] is 14.5 µM (active).

On to `CC(=O)Nc1ccc(S(=O)(=O)Nc2ccc([N+](=O)[O-])cc2)cc1`, for which the Potency result in assay [20], in assay [2], in assay [3], in assay [19], in assay [17] and in assay [4] was “inactive” in each case. The Potency entry in assay [5], in assay [6], in assay [18], in assay [7], in assay [8] and in [9] was “inactive” throughout. The Potency entry in [10], in assay [11], in [12], in [13], in assay [15] and in assay [16] was “inactive” each time.

For the molecule `CCN(CC)CCOC(=O)C1(C2CCCCC2)CCCCC1`, the Potency entry in assay [1], in assay [2], in assay [3], in assay [4], in assay [5] and in assay [13] was “inactive” throughout.

Take `CC(Cc1ccc(O)c(O)c1)C(C)Cc1ccc(O)c(O)c1` (centres undefined): in assay [1], the Potency was 68.6 µM (active). Also, the Potency result in assay [2], in [19], in [4], in [6], in assay [10] and in assay [15] was “inactive” in each case. The Potency entry in assay [16] was “inactive”.
